{"source": "PubChem BioAssay (EPA / NIEHS)", "note": "Active and inactive are the calls of the source. The calls were made as follows: active = hit-call score of the fitted dose curve at least 0.9, where 1 is the maximum; inactive = score below 0.9."}
{"read-out": "Lipoprotein lipase (LPL), LPL (gene 4023)", "experiment": "LTEA_HepaRG_LPL: Life Technologies and Expression Analysis (LTEA) Assay for Lipoprotein lipase (LPL) using HepaRG (AID 2283515)", "conditions": "mRNA level, 48 h; actives raise or lower the signal", "summary_of_the_method": "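Differentiated HepaRG cells, plated 48 h, then exposed 48 h in serum-free induction medium to 8 concentrations (top 100 uM, half-log steps) in 0.5% DMSO, duplicate. LPL mRNA measured by qRT-PCR, normalized to ACTB, GAPDH and POLR2A.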"}
{"smiles": "COc1cc(Cl)c(OC)cc1Cl", "outcome": "inactive"}
{"smiles": "N#CN=C1SCCN1Cc1ccc(Cl)nc1", "outcome": "inactive"}
{"smiles": "COc1ccc(-c2ccccc2)cc1NNC(=O)OC(C)C", "outcome": "inactive"}
{"smiles": "C=CCOC(=O)C(C)(C)OC(=O)c1cc(-n2c(=O)cc(C(F)(F)F)n(C)c2=O)ccc1Cl", "outcome": "inactive"}
{"smiles": "COCc1cnc(C2=NC(C)(C(C)C)C(=O)N2)c(C(=O)O)c1", "note": "(configuration not stated)", "outcome": "inactive"}
{"smiles": "CCOc1nc(C(Cl)(Cl)Cl)ns1", "AC50": "1.06 µM (active)"}
{"smiles": "Cc1nc(N(C)C)nc(OC(=O)N(C)C)c1C", "outcome": "inactive"}
{"smiles": "O=C(O)c1c(Cl)ccc2cc(Cl)cnc12", "outcome": "inactive"}
{"smiles": "COC(=O)NC(=S)Nc1ccccc1NC(=S)NC(=O)OC", "outcome": "inactive"}
{"smiles": "CCC(C)n1c(=O)[nH]c(C)c(Br)c1=O", "note": "(configuration not stated)", "AC50": "14.4 µM (active)"}
{"smiles": "COP(=S)(OC)SCn1nnc2ccccc2c1=O", "outcome": "inactive"}
{"smiles": "CCCCC(O)(Cn1cncn1)c1ccc(Cl)cc1Cl", "note": "(configuration not stated)", "AC50": "50 µM (active)"}
{"smiles": "Cc1cc(C)nc(Nc2ccccc2)n1", "outcome": "inactive"}
{"smiles": "CCSC(=O)N1CCCCCC1", "outcome": "inactive"}
{"smiles": "O=P(O)(O)CCCl", "outcome": "inactive"}
{"smiles": "CC(C)Oc1cccc(NC(=O)c2ccccc2C(F)(F)F)c1", "outcome": "inactive"}
{"smiles": "CC(C)(C)C(=O)C(Oc1ccc(Cl)cc1)n1cncn1", "note": "(configuration not stated)", "outcome": "inactive"}
{"smiles": "Nc1cnn(-c2ccccc2)c(=O)c1Cl", "outcome": "inactive"}
{"smiles": "CCN(CC)c1nc(C)cc(OP(=S)(OC)OC)n1", "outcome": "inactive"}
{"smiles": "CCCN(CC)CC1COC2(CCC(C(C)(C)C)CC2)O1", "note": "(configuration not stated)", "outcome": "inactive"}
{"smiles": "Nc1c(Cl)c(Cl)nc(C(=O)O)c1Cl", "outcome": "inactive"}
{"smiles": "CC(C)C1(C)N=C(c2ncccc2C(=O)O)NC1=O", "note": "(configuration not stated)", "outcome": "inactive"}
{"smiles": "COC(=O)N(C(=O)N1CO[C@@]2(C(=O)OC)Cc3cc(Cl)ccc3C2=N1)c1ccc(OC(F)(F)F)cc1", "AC50": "2.97 µM (active)"}
{"smiles": "CC(C)NC(=O)N1CC(=O)N(c2cc(Cl)cc(Cl)c2)C1=O", "AC50": "14.6 µM (active)"}
{"smiles": "CCOP(=S)(OCC)Oc1nc(Cl)n(C(C)C)n1", "AC50": "64.7 µM (active)"}
{"smiles": "CCCC(=NOCC)C1=C(O)CC(CC(C)SCC)CC1=O", "note": "(configuration not stated)", "outcome": "inactive"}
{"smiles": "COCC(=O)N(c1c(C)cccc1C)C(C)C(=O)OC", "note": "(configuration not stated)", "outcome": "inactive"}
{"smiles": "COP(=O)(OC)O/C(C)=C/C(=O)N(C)C", "outcome": "inactive"}
{"smiles": "CC1(C)C(C(=O)OC(C#N)c2cccc(Oc3ccccc3)c2)C1(C)C", "note": "(configuration not stated)", "outcome": "inactive"}
{"smiles": "CS(=O)(=O)c1ccc(C(=O)C2C(=O)CCCC2=O)c([N+](=O)[O-])c1", "outcome": "inactive"}
{"smiles": "CCCCC(C#N)(Cn1cncn1)c1ccc(Cl)cc1", "note": "(configuration not stated)", "outcome": "inactive"}
{"smiles": "CN=C=S", "outcome": "inactive"}
{"smiles": "Clc1cccc(C(Cl)(Cl)Cl)n1", "outcome": "inactive"}
{"smiles": "CCNP(=S)(OC)O/C(C)=C/C(=O)OC(C)C", "note": "(configuration not stated)", "AC50": "50 µM (active)"}
{"smiles": "Cc1cnc(C2=NC(C)(C(C)C)C(=O)N2)c(C(=O)O)c1", "note": "(configuration not stated)", "outcome": "inactive"}
{"smiles": "COc1cc(OC)nc(NC(=O)NS(=O)(=O)c2ncccc2OCC(F)(F)F)n1", "outcome": "inactive"}
{"read-out": "MicroRNA 122 (MIR122), gene 406906", "experiment": "LTEA_HepaRG_MIR122: Life Technologies and Expression Analysis (LTEA) Assay for MicroRNA 122 (MIR122) using HepaRG (AID 2283516); also: the transcript read is the microRNA miR-122", "conditions": "mRNA level, 48 h; actives raise or lower the signal", "summary_of_the_method": "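Differentiated human HepaRG cells were exposed 48 h in serum-free induction medium to eight half-log concentrations (top 100 uM, 0.5% DMSO). Transcript level was measured by TaqMan qRT-PCR, normalized to ACTB, GAPDH and POLR2A, and fitted bidirectionally versus DMSO.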"}
{"smiles": "COc1cc(Cl)c(OC)cc1Cl", "outcome": "inactive"}
{"smiles": "N#CN=C1SCCN1Cc1ccc(Cl)nc1", "outcome": "inactive"}
{"smiles": "COc1ccc(-c2ccccc2)cc1NNC(=O)OC(C)C", "outcome": "inactive"}
{"smiles": "C=CCOC(=O)C(C)(C)OC(=O)c1cc(-n2c(=O)cc(C(F)(F)F)n(C)c2=O)ccc1Cl", "outcome": "inactive"}
{"smiles": "COCc1cnc(C2=NC(C)(C(C)C)C(=O)N2)c(C(=O)O)c1", "note": "(configuration not stated)", "outcome": "inactive"}
{"smiles": "CCOc1nc(C(Cl)(Cl)Cl)ns1", "AC50": "0.682 µM (active)"}
{"smiles": "Cc1nc(N(C)C)nc(OC(=O)N(C)C)c1C", "outcome": "inactive"}
{"smiles": "O=C(O)c1c(Cl)ccc2cc(Cl)cnc12", "outcome": "inactive"}
{"smiles": "COC(=O)NC(=S)Nc1ccccc1NC(=S)NC(=O)OC", "outcome": "inactive"}
{"smiles": "CCC(C)n1c(=O)[nH]c(C)c(Br)c1=O", "note": "(configuration not stated)", "AC50": "10.4 µM (active)"}
{"smiles": "COP(=S)(OC)SCn1nnc2ccccc2c1=O", "outcome": "inactive"}
{"smiles": "CCCCC(O)(Cn1cncn1)c1ccc(Cl)cc1Cl", "note": "(configuration not stated)", "AC50": "77 µM (active)"}
{"smiles": "Cc1cc(C)nc(Nc2ccccc2)n1", "outcome": "inactive"}
{"smiles": "CCSC(=O)N1CCCCCC1", "outcome": "inactive"}
{"smiles": "O=P(O)(O)CCCl", "outcome": "inactive"}
{"smiles": "CC(C)Oc1cccc(NC(=O)c2ccccc2C(F)(F)F)c1", "outcome": "inactive"}
{"smiles": "CC(C)(C)C(=O)C(Oc1ccc(Cl)cc1)n1cncn1", "note": "(configuration not stated)", "outcome": "inactive"}
{"smiles": "Nc1cnn(-c2ccccc2)c(=O)c1Cl", "outcome": "inactive"}
{"smiles": "CCN(CC)c1nc(C)cc(OP(=S)(OC)OC)n1", "outcome": "inactive"}
{"smiles": "CCCN(CC)CC1COC2(CCC(C(C)(C)C)CC2)O1", "note": "(configuration not stated)", "outcome": "inactive"}
{"smiles": "Nc1c(Cl)c(Cl)nc(C(=O)O)c1Cl", "outcome": "inactive"}
{"smiles": "CC(C)C1(C)N=C(c2ncccc2C(=O)O)NC1=O", "note": "(configuration not stated)", "outcome": "inactive"}
{"smiles": "COC(=O)N(C(=O)N1CO[C@@]2(C(=O)OC)Cc3cc(Cl)ccc3C2=N1)c1ccc(OC(F)(F)F)cc1", "AC50": "40 µM (active)"}
{"smiles": "CC(C)NC(=O)N1CC(=O)N(c2cc(Cl)cc(Cl)c2)C1=O", "outcome": "inactive"}
{"smiles": "CCOP(=S)(OCC)Oc1nc(Cl)n(C(C)C)n1", "outcome": "inactive"}
{"smiles": "CCCC(=NOCC)C1=C(O)CC(CC(C)SCC)CC1=O", "note": "(configuration not stated)", "outcome": "inactive"}
{"smiles": "COCC(=O)N(c1c(C)cccc1C)C(C)C(=O)OC", "note": "(configuration not stated)", "outcome": "inactive"}
{"smiles": "COP(=O)(OC)O/C(C)=C/C(=O)N(C)C", "outcome": "inactive"}
{"smiles": "CC1(C)C(C(=O)OC(C#N)c2cccc(Oc3ccccc3)c2)C1(C)C", "note": "(configuration not stated)", "outcome": "inactive"}
{"smiles": "CS(=O)(=O)c1ccc(C(=O)C2C(=O)CCCC2=O)c([N+](=O)[O-])c1", "outcome": "inactive"}
{"smiles": "CCCCC(C#N)(Cn1cncn1)c1ccc(Cl)cc1", "note": "(configuration not stated)", "outcome": "inactive"}
{"smiles": "CN=C=S", "outcome": "inactive"}
{"smiles": "Clc1cccc(C(Cl)(Cl)Cl)n1", "outcome": "inactive"}
{"smiles": "CCNP(=S)(OC)O/C(C)=C/C(=O)OC(C)C", "note": "(configuration not stated)", "outcome": "inactive"}
{"smiles": "Cc1cnc(C2=NC(C)(C(C)C)C(=O)N2)c(C(=O)O)c1", "note": "(configuration not stated)", "outcome": "inactive"}
{"smiles": "COc1cc(OC)nc(NC(=O)NS(=O)(=O)c2ncccc2OCC(F)(F)F)n1", "outcome": "inactive"}
